# Laboratory results: PubChem BioAssay AID1745853 (National Center for Advancing Translational Sciences (NCATS), 2022)
# Out of some 25,000 compounds screened, about 970 (3.9%) were called active. Inconclusive results (about 8%) are left out. No rule for the calls is given here. For the sample, actives were picked, then their nearest neighbours and some compounds at random.
# Columns and labels:
# Experiment in all cases: Primary Screen for Target Class Profiling of Small Molecule Inhibitors of Methyltransferases
# [1] = target: Catechol O-methyltransferase (Homo sapiens) (UniProt P21964); details: purified enzyme, MTase-Glo SAH luminescence; activity change, negative = inhibition: at 40 µM, stronger effect = lower value; outcome: 40 uM
# Method in brief: (§1)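 Each enzyme was assayed with SAM and its substrate. SAH formation detected by MTase-Glo luminescence; single-point 40 uM screen[…].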
# [2] = target: Glycine N-methyltransferase (Homo sapiens) (UniProt Q14749); details: purified enzyme, MTase-Glo SAH luminescence; measured here: GNMT inhibition; at 40 µM; stronger effect = lower value
# Method in brief: as §1
# [3] = target: Guanidinoacetate N-methyltransferase (Homo sapiens) (UniProt Q14353); details: purified enzyme, MTase-Glo SAH luminescence; measured here: GAMT inhibition; at 40 µM; stronger effect = lower value
# Method in brief: as §1
# [4] = target: Histamine N-methyltransferase (Homo sapiens) (UniProt P50135); details: purified enzyme, MTase-Glo SAH luminescence; measured here: HNMT inhibition; at 40 µM; stronger effect = lower value
# Method in brief: as §1
# [5] = target: Nicotinamide N-methyltransferase (Homo sapiens) (UniProt P40261); details: purified enzyme, MTase-Glo SAH luminescence; measured here: NNMT inhibition; at 40 µM; stronger effect = lower value
# Method in brief: as §1
# [6] = target: Phenylethanolamine N-methyltransferase (Homo sapiens) (UniProt P11086); details: purified enzyme, MTase-Glo SAH luminescence; measured here: PNMT inhibition; at 40 µM; stronger effect = lower value
# Method in brief: as §1
# % is scaled to controls: 0 for no effect and ±100 for the full control effect.
# Chain of Nicotinamide N-methyltransferase (Homo sapiens) (P40261 whole entry, looked up): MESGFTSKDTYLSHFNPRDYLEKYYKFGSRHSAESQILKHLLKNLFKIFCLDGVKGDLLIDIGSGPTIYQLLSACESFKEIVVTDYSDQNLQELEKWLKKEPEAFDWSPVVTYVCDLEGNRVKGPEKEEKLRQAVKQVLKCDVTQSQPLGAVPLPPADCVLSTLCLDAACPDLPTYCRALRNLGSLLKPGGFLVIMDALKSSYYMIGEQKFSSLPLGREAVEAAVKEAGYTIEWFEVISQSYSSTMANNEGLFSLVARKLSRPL
# Chain of Phenylethanolamine N-methyltransferase (Homo sapiens) (P11086 whole entry, looked up): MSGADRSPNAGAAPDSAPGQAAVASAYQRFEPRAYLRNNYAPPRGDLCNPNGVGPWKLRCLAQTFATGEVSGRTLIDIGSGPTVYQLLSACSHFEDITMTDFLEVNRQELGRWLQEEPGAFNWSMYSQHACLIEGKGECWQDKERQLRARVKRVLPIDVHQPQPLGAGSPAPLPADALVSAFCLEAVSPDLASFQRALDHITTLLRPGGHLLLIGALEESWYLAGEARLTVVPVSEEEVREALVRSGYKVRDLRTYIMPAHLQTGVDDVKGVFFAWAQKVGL
# Chain of Glycine N-methyltransferase (Homo sapiens) (Q14749 whole entry, looked up): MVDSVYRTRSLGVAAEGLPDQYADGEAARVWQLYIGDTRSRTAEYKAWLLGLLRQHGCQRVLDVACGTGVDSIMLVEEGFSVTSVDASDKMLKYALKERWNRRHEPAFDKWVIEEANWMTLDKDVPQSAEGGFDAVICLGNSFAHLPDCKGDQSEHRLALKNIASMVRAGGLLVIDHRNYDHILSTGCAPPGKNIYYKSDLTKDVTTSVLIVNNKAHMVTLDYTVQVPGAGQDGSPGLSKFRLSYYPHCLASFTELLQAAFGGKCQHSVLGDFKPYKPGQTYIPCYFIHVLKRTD
# Chain of Catechol O-methyltransferase (Homo sapiens) (P21964 whole entry, looked up): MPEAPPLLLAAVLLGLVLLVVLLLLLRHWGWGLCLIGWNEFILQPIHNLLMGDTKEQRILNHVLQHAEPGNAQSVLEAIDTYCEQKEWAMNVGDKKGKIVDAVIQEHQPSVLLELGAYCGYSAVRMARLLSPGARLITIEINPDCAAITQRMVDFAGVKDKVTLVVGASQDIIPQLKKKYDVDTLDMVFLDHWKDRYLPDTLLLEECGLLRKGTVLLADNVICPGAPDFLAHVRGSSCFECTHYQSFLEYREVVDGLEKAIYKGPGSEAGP
# Chain of Histamine N-methyltransferase (Homo sapiens) (P50135 whole entry, looked up): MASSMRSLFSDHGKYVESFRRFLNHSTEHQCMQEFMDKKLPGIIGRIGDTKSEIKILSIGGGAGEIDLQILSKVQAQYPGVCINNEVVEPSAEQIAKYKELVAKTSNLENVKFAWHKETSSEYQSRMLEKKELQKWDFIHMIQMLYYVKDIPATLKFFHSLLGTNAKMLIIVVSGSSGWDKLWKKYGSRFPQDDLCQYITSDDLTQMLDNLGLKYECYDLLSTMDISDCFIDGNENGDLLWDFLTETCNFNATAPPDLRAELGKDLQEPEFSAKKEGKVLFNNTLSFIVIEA
Compound,"activity change, negative = inhibition [1]","activity change, negative = inhibition [2]","activity change, negative = inhibition [3]","activity change, negative = inhibition [4]","activity change, negative = inhibition [5]","activity change, negative = inhibition [6]"
Cc1cnc(-c2ccncc2)n1CCN,-5.2% (inactive),-4.08%,-7.5%,-1.23%,-6.93%,-8.39%
Cc1cc(Nc2cc(N3CCN(C)CC3)nc(Sc3ccc(NC(=O)C4CC4)cc3)n2)n[nH]1,-3.15% (active),-71.8%,5.06%,-13.3%,-11.1%,-0.531%
CC(=O)c1ccc2c(c1)[C@H](NC(=O)c1ccc(F)c(Cl)c1)[C@H](O)C(C)(C)O2,-7.4% (inactive),-1.85%,-7.24%,-2.99%,-18.7%,-13.1%
CCOc1ccccc1CN1CCC(Cc2nc(-c3cccnc3)n[nH]2)C1 (stereo not given),-5.67% (active),-4.21%,-1.54%,-56.9%,-49.4%,-12.9%
CN(CC(=O)N1CCC2(CCNCC2)CC1)Cc1cccnc1,-5.94% (inactive),-3.63%,-4.3%,-5.87%,-4.19%,-3.85%
Cc1cc2c(cc3n2CC(C)(C(=O)NC2CCCCC2)N(C2CCCCCC2)C3=O)o1 (stereo not given),3.65% (inactive),2.96%,9.51%,3.49%,-0.25%,-2.76%
CCCc1sc(NC(=O)C[C@H]2NC(=O)c3ccccc3NC2=O)nc1C(=O)OC,-0.596% (active),-52%,0.55%,-1.11%,-24.7%,-7.16%
CCCCOc1ccc(CNC(=O)c2cc3n(n2)CC(C)(C(=O)NCc2ccccc2)N(C)C3=O)cc1 (stereo not given),6.54% (inactive),8.47%,0.793%,9.19%,11.5%,7.21%
CCNC(=O)C#Cc1ccc2c(C(=Nc3ccc(CN(C)C)cc3)c3ccccc3)c(O)[nH]c2c1,-18.4% (active),-35.9%,-5.11%,-64.7%,-34.2%,-13.1%
CCCN1C(=O)c2c(C(=O)NCc3ccc(OC(C)C)cc3)ncn2CC1(C)C(=O)NCc1ccccc1 (stereo not given),7.93% (inactive),0.786%,0%,10.9%,0.527%,8.93%
CC(C)n1c(=O)c2ccc(C(=O)NC3CCCCC3)cc2n2c(=O)n(CC(=O)NC3CCCCC3)nc12,-2.65% (inactive),-0.578%,-0.047%,2.13%,-1.76%,-1.89%
C=C1C(=O)O[C@@H]2C[C@@]3(C)CCCC(=C)[C@]3(O)C[C@H]12,6.75% (inactive),1.89%,5.34%,6.01%,-3.59%,7.18%
CC1CCCC(NC(=O)C2(C)Cn3c(cc4sccc43)C(=O)N2c2ccc(Cl)cc2)C1C (stereo not given),-1.19% (inactive),-1.5%,2.58%,-0.753%,2.89%,-5.61%
CC(C)CNc1ccnc(NCc2csc(-c3ccccc3)n2)n1,-4.4% (active),-6.48%,6.91%,-83.3%,-36.8%,-16.1%
COc1cc(N)c(Cl)cc1C(=O)NC[C@@H]1CCN2CCC[C@@H]12,-17.2% (inactive),-4.41%,-14.1%,-11.2%,-21.4%,-18.4%
COc1c(C)c(OCC=C(C)C)cc2c1C(=O)NC2=O,2.98% (inactive),1.17%,8.39%,6.71%,-18%,-15.7%
CC(C)(C)c1ccc(S(=O)(=O)NCc2ccc(C(=O)Nc3cccnc3)cc2)cc1,-2.26% (inactive),-3.93%,-2.21%,-1.56%,-14.6%,-7.18%
CCCS(=O)(=O)N1CCCC(Cn2c(C)nc3cccnc32)C1 (stereo not given),-1.28% (active),-90.9%,-3.03%,-2.37%,-5.85%,-1.53%
COc1cc(NC(=O)Nc2cccc(CNC(=O)O[C@H]3CCOC3)c2)ccc1-c1cnco1,-2.73% (active),-16.2%,1.61%,-89.1%,-22.8%,-6.4%
Cc1ccc(Cn2c(=O)c3ccc(C(=O)NC(C)C)cc3n3c(=O)n(Cc4cccc(F)c4)nc23)cc1,6.38% (inactive),4.35%,1.49%,7.79%,5.05%,6.91%
CCn1c(=O)n(CC)c2cc(S(=O)(=O)Nc3ccc(Br)c(C)c3)c(Cl)cc21,-4.03% (inactive),-3.14%,3.91%,-0.387%,-1.18%,-4.27%
CC1CC(O)/C=C/C(O)/C=C\C(=O)O1 (stereo not given),-1.4% (inactive),0.769%,10.1%,9.33%,-2.16%,5.9%
CCCCCCc1cc2c(-c3ccccc3)cc(=O)oc2cc1OCC(N)=O,-7.58% (inactive),-9.86%,1.37%,-0.051%,-9%,-8.85%
COCCOc1cc(=O)n2c(c1C(=O)NCc1ccccc1)CCOCC2,-1.21% (inactive),1.04%,-0.934%,1.39%,-1.22%,1.39%
NS(=O)(=O)c1ccc(F)c(C(=O)NCc2noc(-c3ccco3)n2)c1,-11.2% (inactive),-7.86%,-7.24%,-3.67%,-12%,-1.94%
